This is a sample that favours compounds with a hit; in the whole collection about 3.2% have one here.
Yp Topo-I inh – Yersinia pestis topoisomerase I inhibitors, primary screen, biochemical, cleavage product accumulation, plate reader, single point | activity, % at 10 µM | actives 0.064% (n = 360,000) | Y. pestis Topo-I cleavage product accumulation | DNA topoisomerase I (Yersinia pestis CO92); in the data active = activity above about 50%, passing the limit was not always enough
GDH-TPI counter-1 – GDH-TPI coupling enzyme inhibitors, primary screen, artefact control for M. tuberculosis FBA inhibitor project, biochemical, absorbance, full deck; actives 1.2% (n = 360,000); GDH-TPI coupled enzyme counterscreen, NADH absorbance; inhibition, % at 4.8 µM; in the data active = inhibition above about 30%;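 also: 0% = DMSO wells and 100% = wells lacking the enzyme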
FBA Mtb inh – Mtb FBA enzyme inhibitors, primary screen, biochemical, fluorescence, strain H37Rv | Fructose-bisphosphate aldolase (Mycobacterium tuberculosis (strain ATCC 25618 / H37Rv)), … | purified M. tuberculosis FBA, fluorescence read-out | actives 2.3% (n = 360,000) | inhibition, % at 1 µM; in the data active = inhibition above about 27%;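 also: 0% = vehicle and 100% = reference inhibitor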
Target sequence (P9WQA3 whole entry, looked up): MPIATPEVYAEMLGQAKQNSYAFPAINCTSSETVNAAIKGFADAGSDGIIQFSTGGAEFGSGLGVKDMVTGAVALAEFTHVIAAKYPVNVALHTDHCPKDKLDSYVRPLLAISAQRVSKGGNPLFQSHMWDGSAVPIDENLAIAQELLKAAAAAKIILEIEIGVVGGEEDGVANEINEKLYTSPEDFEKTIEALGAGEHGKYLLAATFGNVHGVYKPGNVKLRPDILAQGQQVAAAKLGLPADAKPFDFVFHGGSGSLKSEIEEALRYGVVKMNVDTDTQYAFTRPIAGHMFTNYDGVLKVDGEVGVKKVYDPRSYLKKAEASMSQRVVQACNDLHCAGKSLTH
PrPC surface inh – inhibitors of human cell surface prion protein PrPC, primary screen, cell-based, TR-FRET | TR-FRET read-out | inhibition, % at 13.8 µM | Major prion protein (Homo sapiens), P04156 | actives 0.43% (n = 370,000) | AID 720596, 2013; in the data active = inhibition above about 24%; also: 0% = median of the test wells and 100% = reference compound wells
TcdB inh – TcdB glycohydrolase inhibitors, primary screen, biochemical, single point, plate reader; TcdB glycohydrolase enzymatic assay; inhibition, % at 9.99 µM; actives 0.24% (n = 350,000); AID 652162, 2013
Mtb FBA confirm – M. tuberculosis aldolase blockers, biochemical, fluorescence, strain H37Rv, confirmation | actives 78% (n = 5,600) | AID 651616, 2012 | shares compounds with FBA Mtb inh | inhibition, % at 1 µM | purified M. tuberculosis FBA, fluorescence read-out; in the data active = inhibition above about 27%;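 also: 0% = vehicle wells and 100% = reference inhibitor wells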
GDH-TPI counter-2 – GDH-TPI coupling enzyme inhibitors, artefact control for M. tuberculosis FBA inhibitor project, biochemical, fluorescence, high throughput; shares compounds with FBA Mtb inh; actives 81% (n = 5,600); inhibition, % at 1 µM; GDH-TPI coupled enzyme counterscreen
GDH-TPI dose – GDH-TPI coupling enzyme inhibitors, dose response, artefact control for M. tuberculosis FBA inhibitor project, biochemical, fluorescence, IC50; actives 79% (n = 170); AID 652145, 2013; IC50, µM; GDH-TPI coupled enzyme assay, artifact counterscreen; shares compounds with FBA Mtb inh; call rule not given here
The depositor's hits bear a star; . = no result shown; + = active, no number. Rule as the data show it, unless noted: active = inhibition above about 10%; inactive = the rest.

SMILES	Yp Topo-I inh	GDH-TPI counter-1	FBA Mtb inh	PrPC surface inh	TcdB inh	Mtb FBA confirm	GDH-TPI counter-2	others
CCCCn1c(=O)nc2n(-c3ccccc3C)c3ccccc3cc-2c1=O	0	7	61*	5	-2	+	+
O=C1c2ccccc2NC2(CCCC2)N1O	0	14	1	4	.	.	.
Cc1ccc(/C=N/NC(=O)c2ccc3c(c2)OCCO3)s1	-1	13	-5	1	1	.	.
Cc1c(Cc2ccccc2)c(=O)oc2cc(OCC(=O)N[C@@H](Cc3ccccc3)C(=O)O)ccc12	26	10	92*	-3	-2	165*	136*
Cn1cc(-c2ccc(C(=O)NCc3cccc(Cl)c3)c3occc23)cn1	21	1	42*	-2	0	2	-3
O=C(C1CC1)N1CC2(C1)[C@@H](c1ccccc1)[C@@H](CO)N2CCC(F)(F)F	.	.	.	.	1	.	.
CCCCN(CC)CCNC(=O)c1cc2c(-c3ccc(Cl)cc3)nn(C)c2s1	-4	1	77*	-15	1	5	-4
O=C(NCCO)c1ccc2[nH]c3c(c2c1)CCCC3	2	6	2	12	1	.	.
CN(C)c1ccc(-c2ccnc3c2CC(C)(C(=O)NCC2CC2)O3)cc1 (configuration not stated)	11	25	35*	-2	1	+	164*
COc1ccc(-c2cnc3c(c2)C(=O)N([C@H](C)CO)C[C@@H](C)[C@H](CN(C)C(=O)Cc2cccnc2)O3)cc1	.	.	.	.	-1	.	.
CCOc1cc(C(=O)N2CCN(c3ccccc3)CC2)cc(OCC)c1OCC	16	-2	2	-1	.	.	.
C=CCn1c(-c2cc3c(s2)CCC(CC)C3)n[nH]c1=S (configuration not stated)	12	-1	84*	4	1	170*	137*
CCN(CC)c1ccc2cc(C(C)=O)c(=O)oc2c1	1	4	-38	1	1	.	.
CC(C)Cc1nc2oc3c(NCC(C)O)ncnc3c2c2c1CCCC2 (configuration not stated)	15	-2	60*	0	0	+	+
C=C(C)COc1ccc2c(CC)cc(=O)oc2c1	15	1	40*	3	0	85*	69*
Cc1ccc(C)c(NC(=O)CSc2nc3nc(-c4cccs4)cc(C(F)(F)F)c3c(=O)[nH]2)c1	1	5	44*	7	-1	86*	82*
O=C(COc1ccc2c(c1)oc(=O)c1ccccc12)NC(Cc1ccc(Cl)cc1)C(=O)O (configuration not stated)	23	13	74*	-1	1	186*	132*
Cc1ccc(S(=O)(=O)N(C)C[C@H]2Oc3ccc(NS(=O)(=O)c4c(C)noc4C)cc3C(=O)N([C@@H](C)CO)C[C@H]2C)cc1	.	.	.	.	2	.	.
CCc1cc(=O)oc2cc(C)cc(OCC(=O)NC(Cc3ccc(Cl)cc3)C(=O)O)c12 (configuration not stated)	1	2	61*	7	0	44*	43*
COc1ccc(/C=C(/NC(=O)c2cccs2)C(=O)NC(C)(C)C)cc1OC	4	13	-3	10	-1	.	.
CCS(=O)(=O)N1CC2(CN(Cc3ccc4c(c3)OCO4)[C@H](CO)c3c2c2ccc(OC)cc2n3C)C1	.	.	.	.	0	.	.

Bioassay records as filed in PubChem BioAssay.
